Assay outcomes (PubChem)
Pf growth 48h = Primary qHTS for delayed death inhibitors of the malarial parasite plastid, 48 hour incubation; hit rate 5.9% among 310,000; AID 504832, 2011; Potency, µM (top dose mostly 28.7 µM), without a hit: at the highest dose activity change, negative = inhibition, most hits filed as inhibitors; P. falciparum luciferase growth in erythrocytes, 48 h; also: % is scaled to controls: 0 for no effect and ±100 for the full control effect
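Read-out is firefly luciferase luminescence from an integrated reporter in P. falciparum, so falling signal marks reduced parasite growth. Infected erythrocytes were at 2% hematocrit and 0.1% parasitemia (final) in Albumax-supplemented RPMI 1640.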
Sm TGR inh = qHTS Assay for the Inhibitors of Schistosoma Mansoni Peroxiredoxins | Schistosoma mansoni thioredoxin glutathione reductase (TGR), Q962Y6 | purified TGR, DTNB reduction, TNB absorbance 405 nm | Potency, µM (titrated, usually from 114 µM), inactives show at the highest dose activity change, negative = inhibition, usual class: inhibitors | hit rate 3% among 360,000 | AID 485364, 2010; also: % is scaled to controls: 0 for no effect and ±100 for the full control effect; nearly all actives have a fitted effect of over 60% in size
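Kinetic colorimetric format: TGR-catalysed, NADPH-driven DTNB reduction monitored via TNB absorbance. Enzyme dispensed at 20 nM; compound exposure 15 min at room temperature before reaction start.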
Pf growth 96h = Primary qHTS for delayed death inhibitors of the malarial parasite plastid, 96 hour incubation; AID 504834, 2011; Potency, µM (titrated, usually from 28.7 µM), without a hit: top-dose activity change, negative = inhibition, actives largely listed as inhibitors; P. falciparum luciferase reporter growth, 96 h; hit rate 6.9% among 320,000; also: % is scaled to controls: 0 for no effect and ±100 for the full control effect
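Two parasite generations (96 h, 37 C, 5% CO2) of compound exposure in infected erythrocytes (0.05% parasitemia, 2% hematocrit). Luciferase-reporter P. falciparum; decreased luminescence indicates inhibited growth, aimed at apicoplast-acting delayed death.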
NS1 inh = qHTS Assay for Inhibitors of Influenza NS1 Protein Function | Potency, µM (series often up to 46.1 µM), for inactives: at the top dose activity, positive = more growth | hit rate 0.4% among 270,000 | AID 2326, 2010; calls by dose curve; also: actives are rising curves; nearly all actives have a fitted effect of over 50% in size
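In this qHTS, NS1 from influenza A is expressed in budding yeast, where it slows growth. Cells are switched from glucose to 2% galactose medium (pH 6.0, -URA), treated with compound, and growth recovery is read at OD600.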
AMA1-RON2 inh = qHTS for Inhibitors of AMA1-RON; Towards Development of Antimalarial Drug Lead: Primary Screen. Plasmodium falciparum AMA1 (3D7) - RON2 peptide interaction. AlphaScreen AMA1-biotinylated RON2 peptide binding. Potency, µM (doses to about 58.2 µM), without a hit: top-dose activity change, negative = inhibition, hits mostly inhibitors. hit rate 0.2% among 360,000. AID 720542, 2013;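 also: 0% = vehicle wells and -100% = peptide control; nearly all actives have a fitted effect of over 45% in size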
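AMA1 (3D7) with his tag at 25 nM final met compounds first, then biotinylated RON2 peptide at 25 nM; detection used donor plus acceptor beads, 10 µg/mL apiece, read by AlphaScreen after 30 min at room temperature.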
* hit, by the source's call; ? = inconclusive; . = no result given; [ ] = dose if it differs, or a comment. Shown are actives, neighbours in structure and some others; about 11% of the full set was active somewhere. Unless noted, calls follow the shape of the dose curve; as a rule, active = well fitted curve in the direction sought with a large enough effect; inconclusive = small, poorly fitted or top-dose-only effect, or another doubt; inactive = no such curve, though single readings can be large; an effect the other way counts as inactive or inconclusive. Potency is read from the fitted curve at half-maximal effect.

SMILES	Pf growth 48h	Sm TGR inh	Pf growth 96h	NS1 inh	AMA1-RON2 inh
COc1ccc(N2CCN(C(CNC(=O)c3cccc(OC)c3)c3cccnc3)CC2)cc1 (stereo unspecified)	.	1%	.	.	.
Cc1cc(C)cc(OCC(=O)OCC(=O)NC2CCCCCC2)c1	21%	3%	-24%	.	-7%
COc1ccc(CCNCc2cccn2C)cc1	-17%	?	1.5µM*	8%	0%
COc1ccc(Nc2nc(N)nc(CSC(=S)N3CCCCC3)n2)cc1	4%	11%	2%	.	-3%
Cc1ccc(S(=O)(=O)c2nc(S(=O)(=O)c3ccc(C)cc3)c(N3CCN(CCO)CC3)s2)cc1	5.2µM*	-25%	-31%	-13%	5%
O=C(/C=C/c1ccc(F)cc1)Nc1ccc(S(=O)(=O)N2CCOCC2)cc1	10µM*	-1%	?	-6%	3%
C1=C(c2cccc3ccccc23)N2CCN=C2S1	?	5%	13µM*	-2%	-3%
COC(=O)C1=C(c2ccc(C(C)=O)cc2)C[C@@H]2CC[C@H]1N2C(=O)N1CCC(C)CC1	13µM*	-26%	-9%	.	15%
Oc1ccccc1C1Nc2cccc3cccc(c23)N1	13µM*	18µM*	-7%	-37%	-4%
COc1ccc(C(C)(O)c2nc(-c3ccc(OC)nc3)cs2)cc1 (stereo unspecified)	.	.	.	.	-1%
CCc1ccc2[nH]c(=O)c(CN(CCN(CC)CC)C(=O)Nc3ccccc3OC)cc2c1	15µM*	-15%	31%	-5%	-7%
CCC(C)(C)NC(=O)c1cc(C(=O)OC)cc([N+](=O)[O-])c1	.	-13%	6%	10%	-11%
COc1ccc(N2C(=O)CC(Sc3nc4ccccc4s3)C2=O)cc1 (stereo unspecified)	?	22µM*	?	.	-5%
COc1ccc(-c2cccc(C3CC=CC4C3C(=O)N(Cc3ccccc3)C4c3ccc4ccccc4c3)c2)cc1 (stereo unspecified)	9.3µM*	-1%	15µM*	-1%	8%
CCN(CC)S(=O)(=O)c1ccc(/C=C/C(=O)Nc2ccc(N3CCOCC3)cc2)cc1	10µM*	13%	1.9µM*	5%	-27%
CCOc1ccccc1NC(=O)CC1(CC(=O)N2CCOCC2)CCCC1	?	40µM*	?	.	-4%
N#Cc1c(-c2cccs2)cc(-c2ccccn2)nc1N	-6%	8%	9.3µM*	-9%	24%
CC(C)C(N)c1csc(NC(=O)Nc2cccc(Cl)c2)n1 (stereo unspecified)	.	.	.	.	101%
Cc1cc(C)c2cc(C#N)c(SCC(=O)Nc3ccc4c(c3)OCO4)nc2c1	-3%	0%	?	-54%	-8%
COc1ccc(C)cc1S(=O)(=O)N1CCCCCC1	2.1µM*	-1%	-11%	-79%	-1%
O=C(c1ccc(S(=O)(=O)N2CCCCCC2)cc1)N1CCN(c2ccccn2)CC1	13µM*	-2%	.	-31%	3%
NS(=O)(=O)c1cccc(NC(=O)c2cccc(S(=O)(=O)N3CCCCCC3)c2)c1	.	.	.	.	3%
C/C(=N\NC(=O)c1ccc(F)cc1)c1cccc(NC(=O)c2cccc(F)c2)c1	?	-11%	-17%	-19%	54%
CCOc1ccccc1NC(=O)/C(C#N)=C/c1cccnc1	-23%	0%	13µM*	-4%	4%
Fc1ccccc1C1c2cccn2CCN1C(=S)Nc1cccc(Br)c1 (stereo unspecified)	9.3µM*	-8%	-27%	.	9%
SMILES	Pf growth 48h	Sm TGR inh	Pf growth 96h	NS1 inh	AMA1-RON2 inh
CN(Cc1ccccc1)S(=O)(=O)c1ccc2c(c1)NC(=O)CC(=O)N2	51%	-12%	10µM*	-2%	32%
Cc1ccc(C)c(N2CCN(CC(=O)Nc3ccc([N+](=O)[O-])cc3C(=O)Nc3ccccc3F)CC2)c1	?	17%	2.3µM*	2%	-2%
CCS(=O)(=O)Nc1ccc(C2=NN(C(=S)Nc3ccccc3)C(c3ccco3)C2)cc1 (stereo unspecified)	?	-20%	?	-3%	38%
CCn1c(=S)[nH]c2c(c1=O)C(C)(C)Cc1ccccc1-2	47%	0%	27%	?	72%
O=C(COC(=O)C1CC(=O)N(Cc2ccco2)C1)c1ccc(OC(=O)c2ccco2)cc1 (stereo unspecified)	-5%	11µM*	.	10%	-9%
CN(CCc1ccccc1)c1cc2c(c3c1ccn3C)C1CCC2C1 (stereo unspecified)	.	.	.	.	16µM*
O=C(C1CC1)N1CCc2cc(Br)cc(S(=O)(=O)N3CCN(c4cccc(Cl)c4)CC3)c21	.	8%	.	.	.
O=C1C(=O)N(C2CCS(=O)(=O)C2)C(c2cccc(O)c2)/C1=C(/O)c1ccc(Cl)cc1 (stereo unspecified)	25%	56µM*	21%	9%	-3%
O=C(Nc1c2ccccc2nc2ccccc12)C(Cl)(Cl)Cl	1µM*	-15%	36%	-131%	6%
COCC(=O)N1C[C@H]2CON(C)[C@H]2C[C@H]1c1ccc(N2CCCCC2)cc1	.	.	.	.	3%
CCCC(C(=O)Nc1ccncc1)c1ccccc1 (stereo unspecified)	?	-4%	2.9µM*	6%	26%
COC(=O)[C@H](Cc1ccccc1)NC(=O)/C=C/[C@H]1O[C@@H](n2cc(C)c(=O)[nH]c2=O)C[C@@H]1O	.	.	.	.	7%
CC(=O)Oc1ccc(/C=C/c2nc3ccccc3c(=O)o2)cc1	168%	-26%	12µM*	-9%	7%
O=C(c1ccccc1)C1CCCN(Cc2nc(-c3cnccn3)no2)C1 (stereo unspecified)	-12%	.	5.2µM*	0%	9%
Oc1ccc(Br)cc1-c1nc2cnccn2c1NC1CCCCC1	3.3µM*	11%	.	-151%	20%
COCCn1c(C)cc(O)c(C(c2ccc(C)cc2)N2CCCCC2)c1=O (stereo unspecified)	.	8.9µM*	.	.	.
OCC[C@@H]1C[C@H](O)[C@@H](O)[C@@]2(CCCO2)O1	.	.	.	.	-6%
Cc1ccc(C)c(OCC(=O)N2CCN(Cc3ccc4c(c3)OCO4)CC2)c1	28%	56µM*	4%	4%	-23%
O=C(Nc1c(-c2ccccc2)nc2ccc(Cl)cn12)c1cccs1	0%	-9%	5.2µM*	10%	-11%
Cc1cccc(N(Cc2ccccc2)C(=O)CCl)c1	?	14µM*	?	.	16%
